Laboratory results as given in PubChem BioAssay AID1274 (Emory University Molecular Libraries Screening Center, 2008).
In all, about 220,000 compounds went through this assay and about 1,100 (0.5%) were called active. What follows is part of a selection rich in actives, with near analogues and random picks from the rest. Unmarked numbers belong to inactive results.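 How the source made its calls: active means inhibition above about 30% (limit read from the data); inactive means the rest.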

molecular target: Neutrophil cytosol factor 1 (Homo sapiens) (UniProt P14598); assay: blockers of p47phox binding to p22phox – biochemical, uHTS, NADPH oxidase regulatory subunit, primary screen (AID 1274); conditions: p47phox/p22phox peptide binding, fluorescence polarization, 2 h; at 24.7 µM; active compounds read high;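 further: 0% = p47phox with labelled peptide and 100% = labelled peptide alone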
Sequence (P14598 whole entry, looked up): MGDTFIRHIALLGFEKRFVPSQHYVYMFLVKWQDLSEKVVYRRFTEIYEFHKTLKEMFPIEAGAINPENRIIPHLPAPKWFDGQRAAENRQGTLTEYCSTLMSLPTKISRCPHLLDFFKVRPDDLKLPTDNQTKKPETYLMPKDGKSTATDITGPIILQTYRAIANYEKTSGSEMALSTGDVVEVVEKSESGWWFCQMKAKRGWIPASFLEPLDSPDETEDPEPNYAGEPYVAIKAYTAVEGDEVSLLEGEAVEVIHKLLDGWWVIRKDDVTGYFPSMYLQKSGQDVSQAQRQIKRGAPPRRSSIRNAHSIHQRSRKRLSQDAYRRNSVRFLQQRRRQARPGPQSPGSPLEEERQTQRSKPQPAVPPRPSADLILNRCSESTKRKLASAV

| Compound | inhibition |
| --- | --- |
| COc1ccccc1CN1CCN(C(=O)Cc2ccccc2)CC1 | 3.15% |
| O=C(Cc1ccccc1[N+](=O)[O-])N1CCN(Cc2ccc3c(c2)OCO3)CC1 | -1.92% |
| O=C(COc1ccc2ccccc2c1)N1CCN(Cc2ccncc2)CC1 | 38.1% (active) |
| COCc1cc(OC(=O)N(C)C)nc(-c2ccc(C)c(Cl)c2)n1 | -3.02% |
| COC(=O)N(c1ccc(OC)cc1)P1(=S)OCCC(C)O1 (stereo not given) | 2.14% |
